Data published in PubChem BioAssay AID1159580 (chemical genetic matrix, 2015).
Out of some 5,500 compounds screened, about 2,000 (36%) were called active. About 18% were inconclusive and are not listed. Some of the results follow. Values without a mark were called inactive. Rule as the data show it: active = normalized growth mostly below about 0.91 (no sharp cut-off); inconclusive = no clear call, values can overlap the other calls; inactive = mostly above about 0.92.

Test: chemical genetic growth profiling, strain panel (AID 1159580);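 also: tested at 20 µM; growth read once vehicle control cultures reached saturation at 30 °C; 1 = growth at the plate median or of vehicle wells; lower values mean less growth of the strain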
Details: S. cerevisiae deletion strains, growth OD

C#Cc1cccc(N=Cc2cc(Cl)cc(Br)c2O)c1
normalized growth (locus YAR019C, strain CDC15, hits give low values): 0.101 (active) | normalized growth (locus YBL105C, strain PKC1, hits give low values): 0.0988 (active) | normalized growth (locus YBR135W, strain CKS1, hits give low values): 0.128 (active) | normalized growth (locus YBR136W, strain MEC1, hits give low values): 0.107 (active) | normalized growth (locus YBR160W, strain CDC28, hits give low values): 0.134 (active) | normalized growth (locus YDL017W, strain CDC7, hits give low values): 0.1 (active) | normalized growth (locus YDL028C, strain MPS1, hits give low values): 0.108 (active) | normalized growth (locus YDL101C, strain DUN1, hits give low values): 0.165 (active) | normalized growth (locus YDL108W, strain KIN28, hits give low values): 0.122 (active) | normalized growth (locus YDL214C, strain PRR2, hits give low values): 0.103 (active) | normalized growth (locus YDR052C, strain DBF4, hits give low values): 0.451 (active) | normalized growth (locus YDR054C, strain cdc34, hits give low values): 0.482 (active) | normalized growth (locus YDR226W, strain ADK1, hits give low values): 0.534 (active) | normalized growth (locus YDR477W, strain SNF1, hits give low values): 0.117 (active) | normalized growth (locus YER123W, strain YCK3, hits give low values): 0.112 (active) | normalized growth (locus YER133W, strain GLC7, hits give low values): 0.114 (active) | normalized growth (locus YFL009W, strain cdc4, hits give low values): 0.108 (active) | normalized growth (locus YFL029C, strain CAK1, hits give low values): 0.0962 (active) | normalized growth (locus YFR003C, strain YPI1, hits give low values): 0.11 (active) | normalized growth (locus YFR019W, strain FAB1, hits give low values): 0.107 (active) | normalized growth (locus YFR028C, strain CDC14, hits give low values): 0.104 (active) | normalized growth (locus YGR040W, strain KSS1, hits give low values): 0.13 (active) | normalized growth (locus YGR052W, strain FMP48, hits give low values): 0.127 (active) | normalized growth (locus YGR092W, strain DBF2, hits give low values): 0.114 (active) | normalized growth (locus YHR030C, strain SLT2, hits give low values): 0.127 (active) | normalized growth (locus YHR079C, strain IRE1, hits give low values): 0.125 (active) | normalized growth (locus YHR082C, strain KSP1, hits give low values): 0.157 (active) | normalized growth (locus YHR205W, strain SCH9, hits give low values): 0.021 (active) | normalized growth (locus YIL147C, strain SLN1, hits give low values): 0.112 (active) | normalized growth (locus YJL095W, strain BCK1, hits give low values): 0.135 (active) | normalized growth (locus YJL128C, strain PBS2, hits give low values): 0.257 (active) | normalized growth (locus YJL157C, strain FAR1, hits give low values): 0.0902 (active) | normalized growth (locus YJR016C, strain ILV3, hits give low values): 0.103 (active) | normalized growth (locus YJR066W, strain TOR1 (second series), hits give low values): 0.109 (active) | normalized growth (locus YJR066W, strain TOR1, hits give low values): 0.137 (active) | normalized growth (locus YKL048C, strain ELM1, hits give low values): 0.129 (active) | normalized growth (locus YKL067W, strain YNK1, hits give low values): 0.109 (active) | normalized growth (locus YKL101W, strain HSL1, hits give low values): 0.128 (active) | normalized growth (locus YKL193C, strain SDS22, hits give low values): 0.108 (active) | normalized growth (locus YKL203C, strain TOR2, hits give low values): 0.113 (active) | normalized growth (locus YLR113W, strain HOG1, hits give low values): 0.132 (active) | normalized growth (locus YLR133W, strain CKI1, hits give low values): 0.106 (active) | normalized growth (locus YLR403W, strain SFP1, hits give low values): 0.0146 (active) | normalized growth (locus YML070W, strain DAK1, hits give low values): 0.13 (active) | normalized growth (locus YMR001C, strain CDC5, hits give low values): 0.0999 (active) | normalized growth (locus YMR205C, strain PFK2 (second series), hits give low values): 0.12 (active) | normalized growth (locus YMR277W, strain FCP1, hits give low values): 0.108 (active) | normalized growth (locus YNL006W, strain LST8, hits give low values): 0.0957 (active) | normalized growth (locus YNL020C, strain ARK1, hits give low values): 0.11 (active) | normalized growth (locus YNL161W, strain CBK1, hits give low values): 0.107 (active) | normalized growth (locus YNL183C, strain NPR1, hits give low values): 0.156 (active) | normalized growth (locus YNL207W, strain RIO2, hits give low values): 0.119 (active) | normalized growth (locus YNL222W, strain SSU72, hits give low values): 0.095 (active) | normalized growth (locus YNL307C, strain MCK1 (second series), hits give low values): 0.114 (active) | normalized growth (locus YOL078W, strain AVO1, hits give low values): 0.104 (active) | normalized growth (locus YOL136C, strain PFK27, hits give low values): 0.1 (active) | normalized growth (locus YOR061W, strain CKA2, hits give low values): 0.115 (active) | normalized growth (locus YOR119C, strain RIO1, hits give low values): 0.11 (active) | normalized growth (locus YOR231W, strain MKK1, hits give low values): 0.119 (active) | normalized growth (locus YOR329C, strain SCD5, hits give low values): 0.0917 (active) | normalized growth (locus YPL031C, strain PHO85, hits give low values): 0.116 (active) | normalized growth (locus YPL153C, strain RAD53, hits give low values): 0.127 (active) | normalized growth (locus YPL204W, strain HRR25, hits give low values): 0.13 (active) | normalized growth (locus YPL209C, strain IPL1, hits give low values): 0.102 (active) | normalized growth (locus YPL256C, strain CLN2, hits give low values): 0.16 (active) | normalized growth (locus YPR025C, strain CCL1, hits give low values): 0.101 (active) | normalized growth (strain NNK1, hits give low values): 0.108 (active) | normalized growth (strain TSCII, hits give low values): 0.102 (active)

O=C(NCC1CCCCN1)c1cc(OCC(F)(F)F)ccc1OCC(F)(F)F (stereo not given)
normalized growth (locus YAL040C, strain CLN3, hits give low values): 0.988 | normalized growth (locus YCL061C, strain MRC1 (second series), hits give low values): 1 | normalized growth (locus YDR150W, strain NUM1, hits give low values): 1.01 | normalized growth (locus YDR363W, strain ESC2, hits give low values): 1.01 | normalized growth (locus YER002W, strain NOP16, hits give low values): 0.987 | normalized growth (locus YGR229C, strain SMI1, hits give low values): 1.03 | normalized growth (locus YNL175C, strain NOP13, hits give low values): 0.989 | normalized growth (locus YNL197C, strain WHI3, hits give low values): 0.986 | normalized growth (locus YNL224C, strain SQS1, hits give low values): 1.04 | normalized growth (locus YNL322C, strain KRE1, hits give low values): 0.995 | normalized growth (locus YOR083W, strain WHI5 (second series), hits give low values): 1.01 | normalized growth (locus YPL241C, strain CIN2, hits give low values): 0.998
